# Measured values reported in PubChem BioAssay AID2315 (National Center for Advancing Translational Sciences (NCATS), 2010).
# Hit rate of the full screen: of about 290,000 compounds, about 27,000 (9.3%) were called active. This excerpt belongs to a sample that is enriched for actives. Unmarked numbers belong to inactive results. Cut-off read from the data, not from the text of the source: active = inhibition mostly above about 28% (no sharp cut-off); inactive = mostly below about 43%.
# Experiment: A qHTS for Small Molecule Inhibitors of Shiga Toxin; note: 0% is about no effect
# Details: Vero cells, Shiga toxin protein synthesis inhibition reporter; at 38.7 µM, stronger effect = higher value
row,SMILES,inhibition
1,COCCNC(=O)c1ccc2nc(Cc3ccc(OC)c(OC)c3)oc2c1,30.7% (active)
2,Cc1ccc(NC(=O)NC(=O)N(C2CCCCC2)S(=O)(=O)c2ccccc2)cc1,0% (active)
3,O=C(Cc1ccccc1)N/N=C/c1ccc(Cl)cc1Cl,6.24%
4,CC1=C(C(=O)Nc2ccccc2)S(=O)(=O)CCO1,31.9%
5,CSc1ccc(C#N)cc1NC(=O)c1cccc(Cl)c1,-14.6%
6,CC(C)c1nc(-c2ccccn2)no1,46.2% (active)
7,CC(C)c1ccc(Cc2nnc(NCCCO)[nH]c2=O)cc1,-6.37%
8,COc1ccc(S(=O)(=O)N(C)C)cc1NC(=O)CSc1ncccn1,-6.2%
9,CC(C)CC(=O)N1CCN(Cc2cccc(Cl)c2)CC1,-12.6%
10,CCOC(=O)c1c(-c2ccc(-c3ccccc3)cc2)csc1NC(=O)CCC(=O)O,-3.4%
11,O=C(COc1cccc(Cl)c1)NCc1ccccc1,15%
12,CCOc1cc(/C=C/c2nc3ccccc3c(=O)[nH]2)cc(Br)c1OC,31.4%
13,COc1cc(C(=O)NCc2cc3cc(Cl)ccc3n2C)cc(OC)c1OC,-6.37%
14,O=C(CCC(=O)n1ncc2ccccc21)NCc1ccccc1Cl,-2.08%
15,Cc1ccc(/C=C2\CCn3c2nc2cc(C(=O)O)ccc2c3=O)c(C)c1,-4.26%
16,Cc1cccc(NC(=O)c2ccc3ccccc3n2)n1,80.6% (active)
17,Cc1ccc2nc(/C(C#N)=C\c3ccc(OC(=O)c4cccs4)cc3)[nH]c2c1,52.8% (active)
18,CC(C)c1ccc(NC(=O)Cn2ncc3ccccc32)cc1,74.2% (active)
19,Cc1ccc(NC(=S)N/N=C2/CCCc3c(C)cc(C)cc32)cc1,-4.99%
20,COc1cccc(CC2(CO)CCCN(CC3=Cc4cc(OC)ccc4OC3)C2)c1 (stereo not drawn),-9.4%
21,COc1ccccc1-c1c(C)nn2c(C)c(C(C)=O)cnc12,3.88%

row,SMILES,inhibition
1,CN(C(=O)CC1C(=O)NCCN1Cc1ccc2ccccc2c1)C1CCOCC1 (stereo not drawn),-0.828%
2,O=C(CSc1nc2ccccc2o1)N1CCN(c2ccccc2)CC1,-6.06%
3,COCn1c(C(O)c2ccccc2)cc2ccccc21 (stereo not drawn),-6.57%
4,CC(C)(C)N(Cc1ccccc1)C(=O)c1ccncc1,-5.35%
5,CC(C)C(c1nnnn1C1CCCCC1)N1CCN(C(=O)c2ccco2)CC1 (stereo not drawn),-10.3%
6,CC(=O)Oc1ccc(N(C(C)=O)S(=O)(=O)c2ccc3ccccc3c2)cc1Br,33.2%
7,CCC(C)[C@H](NC(=O)N1c2ccccc2NC(=O)[C@@H]1C(C)C)C(=O)N[C@@H](Cc1ccccc1)C(=O)O (stereo partly drawn),-1.75%
8,CC(=O)c1ccc(N2CCN(C(=O)CCc3ccccc3)CC2)cc1,14.3%
9,COc1ccccc1CCNC(=O)c1c(C)nn(CC(C)C)c1Cl,62.8% (active)
10,CC(C)CC(=O)Nc1nnc(S(=O)(=O)N(C)c2ccc(Cl)cc2)s1,-4.79%
11,COc1ccc(-c2nn(-c3ccccc3)cc2/C=C\C(=O)Nc2ccc(C(=O)O)cc2)cc1,-20.1%
12,Cc1nccn1CC(=O)N/N=C/c1ccc(O)c(O)c1,-15.2%
13,C=CCn1c(SCc2c(C(=O)OC)sc(N)c2C(=O)OC)nnc1-c1ccc(Cl)cc1,-13.4%
14,NC(=O)COc1ccc(C23CC4CC(CC(C4)C2)C3)cc1,58.8% (active)
15,COc1ccc(N2CCN(C(=O)CNC(=O)c3ccc(Br)o3)CC2)cc1,-11.6%
16,COc1ccc(CCc2nc(-c3cccs3)no2)cc1,120% (active)
17,S=C(NNC(=S)NC1CC2C=CC1C2)NC1CC2C=CC1C2 (stereo not drawn),18.6%
18,Cc1ccc(NN=C2C(=O)OC(C)(C)OC2=O)c(C)c1,93.9% (active)
19,CC(CCc1ccccc1)NC(=O)COC(=O)c1ccc(F)cc1 (stereo not drawn),-4.73%
20,Cc1ccc(S(=O)(=O)NCC(=O)N2CCN(c3ccccn3)CC2)cc1,-5.02%
21,COc1ccc(Br)cc1C(=O)NC(=S)Nc1cc(-c2nc3ccccc3[nH]2)ccc1C,0% (active)

row,SMILES,inhibition
1,Cc1ccccc1-c1nc(CS(=O)(=O)CC(=O)NC(C)c2ccccc2)c(C)o1 (stereo not drawn),-2.18%
2,Cc1cc(C)c(NC(=O)CSc2nc3ccncc3[nH]2)c(C)c1,-6.43%
3,CCNC(=O)CC1C(=O)N(c2ccc(OC)cc2)C(=O)N1CCOC (stereo not drawn),-7.39%
4,CCOC(=O)c1cc(C)nc(S(C)(=O)=O)c1C#N,47.2%
5,C=CCn1c(=O)c(C(=O)NCc2ccc3c(c2)OCO3)c(O)c2ccccc21,-10.5%
6,COc1ccc(NC(=O)CCN2C(=O)/C(=C/c3ccc4c(c3)OCO4)SC2=S)cc1,-2.97%
7,CCOc1ccc(N(CC(=O)Nc2ccccc2F)S(=O)(=O)c2c(C)[nH]c(=O)[nH]c2=O)cc1,-4.99%
8,Oc1ccc(C2Nc3cccc4cccc(c34)N2)cc1,-4.55%
9,CC(=O)c1ccc(OCC(O)CN2CCN(S(=O)(=O)c3cccc(Br)c3)CC2)cc1 (stereo not drawn),-10%
10,COc1cc(OC)cc(C(=O)Nc2nnc(SCC(=O)NCC3CCCO3)s2)c1 (stereo not drawn),4.36%
11,Cc1ccccc1NC(=S)NC(=O)Cc1ccc(Cl)cc1,-4.05%
12,O=C(COc1ccc2ccc(=O)oc2c1)NCC(O)c1ccccc1 (stereo not drawn),-18.4%
13,CCN1CCN(c2sc(S(C)(=O)=O)nc2S(=O)(=O)c2ccc(Cl)cc2)CC1,-2.05%
14,Cc1cccc(N2CCN(C(=O)CCS(=O)(=O)c3ccc4c(c3)NC(=O)C(C)S4)CC2)c1C (stereo not drawn),-11.3%
15,Cc1ccc2c(C)c(C(=O)N(C)Cc3ccncn3)oc2c1C,4.22%
16,Cc1ccc(N(CC(=O)Nc2cccc(N(C)S(C)(=O)=O)c2)S(C)(=O)=O)cc1,-15.9%
17,Oc1c(Cl)cc(Cl)cc1/C=N/c1ncn[nH]1,-2.31%
18,Fc1ccc(/C=N/Nc2nc(-c3cccnc3)nc3ccccc23)cc1,47.7% (active)
19,O=C(NCCCN1CCCCCC1)c1ccc(N2CCCC2=O)cc1,0.987%
20,Cc1ccc(S(=O)(=O)NCCC(=O)Nc2ccc(C)c(Cl)c2)cc1C,-2.35%
21,COc1cccc(CNC(=O)Cc2csc(Nc3nc(=S)[nH]c4ccccc34)n2)c1,1.99%
